TEAD-YAP block = TEAD-YAP interaction inhibition; HEK-TIYL cells, TEAD-Gal4/YAP UAS-luciferase luminescence; inhibition, % at 9.12 µM; hit rate 1.4% among 640,000; AID 1259422; in the data active means inhibition above about 32%
FBW7 activator = activators of human E3 ligase FBW7. normalized activity (activation), % at 26.1 µM. AID 1259310. Q969H0. hit rate 0.13% among 650,000. AlphaScreen FBW7–phospho-cyclin E peptide binding, activator screen; in the data active means normalized activity above about 1.9%;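 further: purified mutant Fbw7 with reduced substrate affinity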
MITF primary = human MITF inhibition, primary screen; hit rate 0.91% among 650,000; AID 1259374; O75030; AlphaScreen MITF homodimerization, bead proximity signal; inhibition, % at 2.6 µM; in the data active means inhibition above about 50%
GPR151 ag = activators of human GPR151; activation, % at 11.2 µM; PathHunter beta-arrestin GPR151 cells, luminescence; Q8TDV0; AID 1508602; hit rate 1% among 650,000; in the data active means activation above about 4.9%
GPR151 conf act = confirmation of human GPR151 activators. shares compounds with GPR151 ag. GPR151 PathHunter beta-arrestin cells, luminescence, 90 min; % of EA-reagent control over plate median. activation, % at 11.2 µM. 6,700 tested, under 10 active. AID 1508609;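 active means mean percent activation across replicates above the confirmation screen cutoff of 4.91%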
GPR119 ag = activates human GPR119 in a GPR151 counter-screen | hit rate 0.3% among 6,700 | AID 1508611 | activation, % at 11.2 µM | shares compounds with GPR151 ag | GPR119 PathHunter beta-arrestin cells, luminescence, 90 min; 0 = compound-well median, 100 = enzyme-acceptor control;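 active means mean percent activation in the counterscreen above 29.09%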;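 further: counterscreen on off-target GPR119 to flag nonselective hits from the GPR151 activator screen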
Target sequence (Q8TDV5 whole entry, looked up): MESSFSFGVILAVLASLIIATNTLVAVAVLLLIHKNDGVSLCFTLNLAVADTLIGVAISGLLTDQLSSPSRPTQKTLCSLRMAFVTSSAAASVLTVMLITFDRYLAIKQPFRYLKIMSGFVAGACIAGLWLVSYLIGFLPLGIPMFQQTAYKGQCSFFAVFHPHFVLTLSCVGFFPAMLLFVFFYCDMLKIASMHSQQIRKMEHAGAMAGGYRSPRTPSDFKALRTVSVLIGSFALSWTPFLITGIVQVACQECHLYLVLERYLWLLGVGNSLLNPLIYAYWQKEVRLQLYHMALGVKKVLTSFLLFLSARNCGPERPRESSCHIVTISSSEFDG
A number is an active result; – = inactive; · = no result shown; ! = not confirmed by another sample. Hits are enriched below; roughly 3.4% of the tested compounds scored in any of these assays.

SMILES | TEAD-YAP block | FBW7 activator | MITF primary | GPR151 ag | GPR151 conf act | GPR119 ag
C(=N\Nc1nc2ccccc2[nH]1)/c1cccc(/C=N/Nc2nc3ccccc3[nH]2)c1 | – | – | – | – | · | ·
O=C(O)c1cccc(-c2ccc(/C=N/n3cnnc3)o2)c1 | – | – | – | – | · | ·
O=C(CC1C(=O)NCCN1CCc1ccccc1)NCCn1cccn1 (stereo not given) | – | – | – | – | · | ·
O=C(Cc1ccc(F)cc1)Nc1c2c(nn1-c1ccc(F)cc1)CS(=O)(=O)C2 | – | – | – | 5.3 | – | –
Cc1c(Cl)cccc1NC(=O)C1CCN(C(=O)Cc2ccccc2)CC1 | – | – | – | – | · | ·
CS(=O)(=O)N(CC(=O)N1CCN(c2ccc(F)cc2)CC1)c1ccc(Cl)cc1 | – | – | – | 5.6 | – | –
Cc1cccc(C2CC(=O)Nc3cc4c(cc32)OCO4)c1 (stereo not given) | – | – | – | – | · | ·
Cc1cccc(-c2nc(C)cc(NCCc3ccccn3)n2)c1 | – | – | – | 5.8 | – | –
CCN1CCc2c(sc(NC(=O)c3ccc(Br)s3)c2C(N)=O)C1 | – | – | – | – | · | ·
O=C(NCc1cccs1)c1ccc(OCc2ccc3ccccc3n2)cc1 | – | – | – | – | · | ·
CC1(C)OC(=O)C(=CNC(CCC(N)=O)C(=O)O)C(=O)O1 (stereo not given) | – | – | – | 6.4 | – | –
COc1ccc(CN2CCN(C(=O)c3cccc(F)c3)CC2)cc1OC | – | – | – | – | · | ·
C/C(CC(=O)NC(C)C)=N\NC(=O)c1cccc(C)c1O | – | – | – | – | · | ·
O=C(COc1ccccc1Cl)N/N=C\C=N/NC(=O)COc1ccccc1Cl | – | – | – | 12 | – | –
CCCN(CCC)S(=O)(=O)c1ccc(NS(=O)(=O)c2ccc(F)cc2)cc1 | – | – | – | 6.1 | – | –
CCOC(=O)C1CCCN(/C=C2\Oc3c(ccc(O)c3C)C2=O)C1 (stereo not given) | – | – | – | – | · | ·
Cc1cc(C)n(Cc2cccc(F)c2)c(=O)c1C#N | – | – | – | – | · | ·
COc1ccc(C2CC(=O)N3CN(Cc4ccccc4)CSC3=C2C#N)cc1 (stereo not given) | – | – | – | 5.8 | – | –
CC(=O)O[C@H]1CC[C@@]2(C)C(C[C@@H](OC(C)=O)[C@@]3(C)C4=CC(=O)O[C@@H](c5ccoc5)[C@]4(C)CCC23)C1(C)C (stereo not given in full) | – | – | – | 6.5! | – | –
Cc1cc(C(F)(F)F)nc(SCc2ccc(C(=O)O)o2)n1 | – | – | – | – | · | ·
O=C(N/N=C/c1ccccc1O)c1cccc(NC(=O)c2ccccc2)c1 | – | – | – | – | · | ·
COc1cc(NC(=S)N2CCC(C(N)=O)CC2)cc(OC)c1 | – | – | – | 7.5 | – | –
CCN(CC)c1ccc(C=O)c(OCC(=O)Nc2cccc([N+](=O)[O-])c2)c1 | – | – | – | – | · | ·
Cc1cc(C)nc(NC(N)=NCc2ccccc2)n1 | – | – | – | – | · | ·
Brc1ccc(-c2ccc(/C=C/c3nc4ccccc4o3)o2)cc1 | – | – | – | – | · | ·
SMILES | TEAD-YAP block | FBW7 activator | MITF primary | GPR151 ag | GPR151 conf act | GPR119 ag
O=C(CN1C2CCC1CC(NC(=O)Nc1ccccc1)C2)Nc1ccccc1[N+](=O)[O-] (stereo not given) | – | – | – | – | · | ·
Cc1[nH]c2ccccc2c1CCNC(=O)/C(=C/c1ccco1)NC(=O)c1cccc(Br)c1 | – | – | – | – | · | ·
COc1ccc([N+](=O)[O-])cc1/C=C1\C(=O)N(c2ccccc2)N=C1C | – | – | – | 8.1 | – | –
CC(C)CCN1C(=O)C(C)(C)COc2cc(NC(=O)c3ccc4c(c3)OCO4)ccc21 | – | – | – | 5.6 | – | –
CCN(CC)c1ccc(C(=O)Nc2nc3c(s2)C(=O)CC(C)(C)C3)cc1 | – | – | – | 5.2 | – | –
O=C(COC(=O)c1cc(O)c(O)c(O)c1)Nc1ccc(Br)cc1F | – | – | – | – | · | ·
C=CCNCCC1CCC(=O)N1Cc1cn2c(C)csc2n1 (stereo not given) | – | – | – | 12 | – | –
CCCCC[C@@](C)(O)/C=C/[C@@H]1[C@@H](C/C=C\CCCC(=O)OC)[C@@H](O)C[C@H]1O | · | · | – | – | · | ·
Cc1ccc(OCC(=O)NCC2CCCO2)c(Br)c1 (stereo not given) | – | – | – | – | · | ·

Source: PubChem BioAssay (The Scripps Research Institute Molecular Screening Center)
